# Results published in PubChem BioAssay AID686979 (National Center for Advancing Translational Sciences (NCATS), 2013).
# Values joined by “and” are separate entries in the source; they are usually repeats but may differ in a detail not shown here. Identical values can stand only once. Screen size: about 420,000 compounds; about 50,000 (12%) were called active. A call without a number means that no potency is given here. Another 26% or so got no clear call; they are omitted. Calls follow the shape of the dose curve; as a rule, active = well fitted inhibition curve with a large enough effect; inconclusive = small, poorly fitted or top-dose-only effect; inactive = flat fitted curve, though single readings scatter. The full list was thinned out, with actives kept by preference.
# Assay: qHTS for Inhibitors of human tyrosyl-DNA phosphodiesterase 1 (TDP1): qHTS in cells in presence of CPT; also: nearly all actives have a fitted effect of over 55% in size
# Details: chicken DT40 Tdp1-/-;hTDP1 cells + 20 nM CPT, ATP luminescence, 48 h; series mostly up to 46.2 µM
# Outline: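 Cell growth measured by CellTiter-Glo luminescence after a minimum 48 h, 37 C compound exposure with 20 nM CPT in Tdp1-knockout DT40 cells stably expressing hTDP1, seeded 400/well; qHTS titration format.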
# Potency is read from the fitted curve at half-maximal effect.
row,Compound,Potency
1,O=C(CN1CCN(c2ccccn2)CC1)Nc1ccc(Br)cc1,inactive
2,CCOc1ccc(NC(=O)CN(C)C(=O)Cn2c(=O)cnc3ccccc32)cc1OCC,inactive
3,O=C(Cn1c(=O)n(Cc2ccco2)c(=O)c2ccccc21)NCC1CCCO1 (stereo not given),inactive
4,Cc1ccnc(NS(=O)(=O)c2ccc(NC(=O)c3oc4ccc(F)cc4c3C)cc2)n1,inactive
5,CC(C)Cn1cc(-c2cncc3nccn23)cn1,inactive
6,Cc1cc(Oc2ccc(Cl)cc2)nc(SCC(=O)c2ccccc2)n1,23.1 µM (active)
7,Cc1ccc(CCNC(=O)c2ccc3c(c2)nc2n3CCC(C)C2)cc1 (stereo not given),inactive
8,CCCC(=O)N(CCN1CCOCC1)c1nc2ccc(OCC)cc2s1,inactive
9,C=Cn1cc[n+](CC(=O)c2ccc(OC)c(OC)c2)c1,inactive
10,COc1cccc(N(C(=O)CNC(=O)c2ccco2)C(C(=O)NC2CCCCC2)c2cccnc2)c1 (stereo not given),inactive
11,O=C(Nc1nnc(S(=O)(=O)N2CCCc3ccccc32)s1)c1cccc(F)c1,16.4 µM (active)
12,NS(=O)(=O)c1ccc(NC(=S)NNC(=O)c2cccs2)cc1,inactive
13,c1ccc2c(NC3C4CC5CC(C4)CC3C5)nc(N3CCOCC3)nc2c1 (stereo not given),10.3 µM (active)
14,Cc1cc(C(=O)Nc2ccccc2N2CCOCC2)c2ccccc2n1,inactive
15,CCCCC(=O)OC1=CN(Cc2ccccc2)S(=O)(=O)c2ccccc21,inactive
16,COc1ccc(CCOC(=O)CNC(=O)c2ccc(Cl)cc2Cl)cc1,inactive
17,O=C(CN1CCN(c2ccc(F)cc2)CC1)Nc1ccccc1,inactive
18,CCn1c(CSc2nc(C)cc(C)n2)nnc1SCC(N)=O,inactive
19,Cc1ccccc1C(=O)NCC(c1ccco1)N1CCc2ccccc21 (stereo not given),inactive
20,O=C(C[n+]1cc(-c2ccc(Cl)c(Cl)c2)n2c1CCC2)c1cccs1,10.3 µM (active)
21,N#Cc1c(NC(=O)c2ccc(N3CCOCC3)c([N+](=O)[O-])c2)sc2c1CCCC2,inactive
22,C/C=C/NNC(=O)Cc1ccc(OC)cc1,3.55 µM (active)

row,Compound,Potency
1,O=C1CSc2ccc(C(=O)NCc3ccccn3)cc2N1,inactive
2,O=C(c1cccc(S(=O)(=O)Nc2ccccc2Cl)c1)N1CCN(C(=O)c2ccco2)CC1,inactive
3,Cc1ccc(C)c(NC(=O)CSc2nc3c(oc4ccccc43)c(=O)n2-c2ccccc2)c1,14.6 µM (active)
4,Cc1ccc2c(c1)N(CC(=O)N1CCCC(C)C1)C(=O)CO2 (stereo not given),inactive
5,Cc1ccc(NC(=O)c2sc3nc(N)c(C#N)cc3c2N)cc1,inactive
6,Cc1ccnc(NC(=O)CNC(=O)c2ccccc2)c1,inactive
7,O=C1CC(C(=O)O)NC(=S)N1 (stereo not given),inactive
8,Cc1ccc(OCCn2c(CNc3ccccc3C)nc3ccccc32)cc1,23.1 µM (active)
9,CN1CCN(/N=C/c2ccc(C#N)cc2)CC1,inactive
10,O=C(CSc1ncn[nH]1)Nc1ccc(Br)cc1Br,inactive
11,CCOc1ccc(N2CC(c3nc4ccccc4n3CCOc3ccc(OC)cc3)CC2=O)cc1 (stereo not given),20.6 µM (active)
12,COc1cccc(-c2nc(Nc3ccncc3)c3ccccc3n2)c1,8.2 µM (active)
13,O=C(NCc1ccc(Cl)c(Cl)c1)c1cccnc1,inactive
14,COc1cccc(CNC(=O)C2CC(=O)N(C3CCCCCCC3)C2)c1 (stereo not given),inactive
15,FC(F)(F)c1nc(-c2ccccc2)ncc1-c1nnnn1-c1ccccc1,20.6 µM (active)
16,COc1ccc(-c2nnc(NC(=O)CS(=O)(=O)c3ccc(Cl)cc3)o2)c(OC)c1,inactive
17,Oc1cc2c(cc1O)CN(C(=S)NCCc1ccc(Cl)cc1)CCC2,13.3 µM (active) and 7.08 µM (active)
18,CC(C)Nc1nnc(SC(C)C(=O)N(C)C2CCCCC2)s1 (stereo not given),inactive
19,O=C(COC(=O)c1ccc(N2CCCC2=O)cc1)c1ccc(OC(F)F)cc1,inactive
20,Cc1nnc(SCC(=O)NCCOc2ccc(Cl)cc2)n1-c1ccccc1,inactive
21,Cc1ccc(S(=O)(=O)N2CCC(Oc3ccc(-n4cnnn4)cc3)CC2)cc1,inactive
22,O=C(CN1CCN(c2ccc(Cl)cc2)CC1)N1CCCC1,inactive

row,Compound,Potency
1,Cc1c(NC(=O)C(C)OC(=O)c2cc3c4ccccc4n(C)c3s2)c(=O)n(-c2ccccc2)n1C (stereo not given),inactive
2,C/C(N)=C(/C#N)C(=O)COC(=O)CNS(=O)(=O)c1ccc(C)cc1,inactive
3,Nc1nc(SCC(=O)NNc2c(Cl)cc(Cl)cc2Cl)n[nH]1,inactive
4,O=C1CCC/C=C\C[C@@H](CC(=O)N(CCO)Cc2ccccc2)C(=O)NCCO1,inactive
5,Cn1c(CCC(=O)Nc2ccccc2F)nnc1SCC(=O)Nc1ccccc1Cl,inactive
6,CC(Sc1ncnc2c1cnn2-c1ccccc1)C(=O)Nc1ccc(N2CCOCC2)cc1 (stereo not given),inactive
7,CC1CC(C)CN(C(=O)CCNC(=O)Cn2cnc3ccccc3c2=O)C1 (stereo not given),inactive
8,COc1ccccc1Cc1c(-c2ccc(Cl)cc2)nc2c3ccccc3ccn12,25.9 µM (active)
9,CC(C(=O)NC1CCS(=O)(=O)C1)N1C(=O)/C(=C/c2ccc(Cl)cc2)SC1=S (stereo not given),inactive
10,Cc1ccc(NC(=O)CSc2nnc(CNC(=O)c3ccccc3F)o2)cc1Cl,inactive
11,C[C@H]1NS(=O)(=O)c2cc(Cl)ccc2O[C@@H]1c1ccccc1,inactive
12,COc1ccc(NC(=O)CSc2nnc(Cc3ccccc3)c(=O)n2N)cc1,inactive
13,O=C1CCN(CCCc2ccccc2)CCN1CCO,inactive
14,COc1ccc(-c2c(C#Cc3ccccc3)c3ccccc3n2C)cc1,inactive
15,COc1ccccc1NC(=O)COC(=O)COc1ccccc1F,inactive
16,COc1ccc(C(=O)N/N=C(\C)CC(=O)Nc2ccc(Cl)cn2)cc1,inactive
17,O=c1c2ccccc2nc2n1C(CSCc1cccc(C(F)(F)F)c1)CS2 (stereo not given),3.66 µM (active)
18,Cc1ccc(OCCC(=O)Nc2ccc(S(=O)(=O)Nc3nccs3)cc2)cc1,inactive
19,CN(C(=O)c1c(Cl)cnn1C)C12CC3CC(CC(C3)C1)C2,inactive
20,CN(CC(=O)NNC(=O)CNC(=O)c1ccccc1Cl)S(=O)(=O)c1ccc(Cl)cc1,inactive
21,CCOC(=O)c1c(NC(=O)CCC(=O)NCc2ccco2)sc2c1CCCC2,inactive
